Measurements as given in PubChem BioAssay (NCATS).
Where “and” joins values, the source holds several entries; their conditions need not be identical. Equal entries are not always repeated. Inconclusive results are not listed. Calls of active or inactive are those of the source. Unless noted, calls come from the whole dose curve; as a rule, active = well fitted curve in the direction sought with a large enough effect; inconclusive = small, poorly fitted or top-dose-only effect, or another doubt; inactive = no such curve, though single readings can be large; an effect the other way counts as inactive or inconclusive.

How the values were obtained:
[1] = molecular target: Cellular tumor antigen p53 (Homo sapiens) (UniProt P04637); test: Primary qHTS for small molecule compounds that upregulate eGFP-tagged delta133p53alpha (in N-terminal) cells. (AID 2060322); settings: NCI-H358 eGFP-delta133p53alpha fluorescence, 24 h; activation: stronger effect = higher value;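 note: cells pre-induced with doxycycline then dosed without doxycycline; series mostly up to about 56 µM; 0% = DMSO vehicle and 100% = reference activator; nearly all actives have a fitted effect of over 75% in size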
Summary of the method: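 NCI-H358 cells pre-induced 24 h with 10 ng/ml doxycycline for eGFP-delta133p53alpha, plated dox-free and exposed 24 h at 37C to titrated compounds. Fixed, Hoechst-stained; gated GFP peak intensity by laser scanning cytometry, normalized to DMSO (0%) and 57.5 uM 5-azacytidine (100%).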

[2] = molecular target: Cellular tumor antigen p53 (Homo sapiens) (UniProt P04637); test: Primary qHTS for small molecule compounds that upregulate eGFP-tagged delta133p53alpha (in C-terminal) cells. (AID 2060324);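 note: 0% = DMSO wells and 100% = 57.5 µM 5-azacytidine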
Summary of the method: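 Read-out: gated-cell GFP peak intensity (laser scanning cytometer), plate-normalized with DMSO as 0% activity, after 24 h compound exposure at 37C. Cells were C-terminal eGFP-tagged delta133p53alpha NCI-H358, doxycycline-induced (100 ng/ml, 24 h) before plating.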

[3] = molecular target: Aldehyde dehydrogenase, mitochondrial (Homo sapiens) (UniProt P05091); test: qHTS for Inhibitors of the Aldehyde Dehydrogenase Family (ALDH2) Validation screens (AID 2061302; active = well fitted inhibition curve with a large enough effect; title and protocol of this record describe different tests;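 note: plate controls were DMSO vehicle for no effect and maximal DPI positive control response for full effect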)

Cellular tumor antigen p53 (Homo sapiens), sequence (P04637 whole entry, looked up): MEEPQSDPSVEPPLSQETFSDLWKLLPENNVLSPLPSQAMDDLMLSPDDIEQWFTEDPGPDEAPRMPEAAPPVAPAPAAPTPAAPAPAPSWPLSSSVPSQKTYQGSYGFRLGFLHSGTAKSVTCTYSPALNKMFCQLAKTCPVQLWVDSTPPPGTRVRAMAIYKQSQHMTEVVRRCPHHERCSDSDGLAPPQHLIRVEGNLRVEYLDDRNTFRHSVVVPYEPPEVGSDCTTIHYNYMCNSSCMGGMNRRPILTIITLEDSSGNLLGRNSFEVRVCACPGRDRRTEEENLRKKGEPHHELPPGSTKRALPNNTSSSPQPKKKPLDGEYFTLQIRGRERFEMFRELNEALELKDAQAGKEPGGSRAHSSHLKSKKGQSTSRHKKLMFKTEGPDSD

NCCCNCCCCNCCCN
inactive: activation [1] -8.4% | Potency [2] | Potency [3]

CCc1c(C)[nH]c2c1C(=O)C(CN1CCOCC1)CC2 (centres undefined)
inactive: activation [1] 4.18% and -34.4% | Potency [2] | Potency [3]

Oc1cc2c(cc1O)CN(C(=S)NCCc1ccc(Cl)cc1)CCC2
inactive: activation [1] -14.7% | Potency [2] | Potency [3]

O=C(O)Cc1c[nH]c2ccc(O)cc12
inactive: activation [1] 8.12% | Potency [2] | Potency [3]

OCCN1CCN(CCCN2c3ccccc3C=Cc3ccccc32)CC1
inactive: activation [1] -10.7% and -5.62% | Potency [2] | Potency [3]

C#CCN(C)Cc1ccccc1
inactive: activation [1] 2.82% and -8.29% | Potency [2] | Potency [3]

COc1ccc(CCN(C)CCc2ccc(OC)c(OC)c2)cc1OC
inactive: activation [1] -16.8% | Potency [2] | Potency [3]

CNCCNS(=O)(=O)c1cccc2cnccc12
inactive: activation [1] -55.4% | Potency [2] | Potency [3]

O=C(CCc1ccncc1)NNC(=O)N1Cc2ccccc2Oc2ccc(Cl)cc21
inactive: activation [1] -9.58% | Potency [2] | Potency [3]

Oc1cc2c(cc1O)C(c1ccccc1)CNCC2 (centres undefined)
inactive: activation [1] 5.86% | Potency [2] | Potency [3]

Clc1ccc(N2CCN(Cc3c[nH]c4ncccc34)CC2)cc1
inactive: activation [1] -17.7% | Potency [2] | Potency [3]

CCN(CC)CCOC(=O)c1cc(Cl)c(N)cc1OC
inactive: activation [1] -18.7% | Potency [2] | Potency [3]

CCCC[C@@]1(C2CCCC2)Cc2cc(OCC(=O)O)c(Cl)c(Cl)c2C1=O
inactive: activation [1] -7.36% | Potency [2] | Potency [3]
